From PubChem BioAssay AID1159580 (chemical genetic matrix, 2015)
Screen size: about 5,500 compounds; about 2,000 (36%) were called active. Another 18% or so got no clear call; they are omitted. No stated cut-off is given here; in the data, active means normalized growth mostly below about 0.91 (no sharp cut-off); inconclusive means no clear call, values can overlap the other calls; inactive means mostly above about 0.92. The list shows a part of the results.

Assay: chemical genetic growth profiling, strain panel (AID 1159580);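 further: tested at 20 µM; growth read once vehicle control cultures reached saturation at 30 °C; 1 = growth at the plate median or of vehicle wells; lower values mean less growth of the strain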
Details: growth OD

Measured: normalized growth

C=CC(C1=CC(=O)C(OC)=CC1=O)c1ccc(OC)cc1 (configuration not stated)
inactive: S. cerevisiae deletion strains, locus YJR066W, strain TOR1, hits give low values 0.94 | S. cerevisiae deletion strains, locus YKL009W, strain mrt4, hits give low values 0.944 | S. cerevisiae deletion strains, locus YKL068W, hits give low values 0.976 | S. cerevisiae deletion strains, locus YKL085W, strain MDH1 (second series), hits give low values 0.966 | S. cerevisiae deletion strains, locus YKL085W, strain MDH1, hits give low values 0.966 | S. cerevisiae deletion strains, locus YKL190W, strain CNB1, hits give low values 0.947 | S. cerevisiae deletion strains, locus YKR026C, strain gcn3, hits give low values 0.967 | S. cerevisiae deletion strains, locus YKR091W, strain srl3, hits give low values 0.998 | S. cerevisiae deletion strains, locus YLL001W, strain dnm1, hits give low values 0.907 | S. cerevisiae deletion strains, locus YLL041C, strain sdh2, hits give low values 0.955 | S. cerevisiae deletion strains, locus YLR039C, strain RIC1, hits give low values 0.819 | S. cerevisiae deletion strains, locus YLR058C, strain SHM2, hits give low values 0.952 | S. cerevisiae deletion strains, locus YLR102C, strain apc9, hits give low values 0.945 | S. cerevisiae deletion strains, locus YLR113W, strain HOG1, hits give low values 0.958 | S. cerevisiae deletion strains, locus YLR262C, strain YPT6, hits give low values 0.71 | S. cerevisiae deletion strains, locus YLR330W, strain CHS5, hits give low values 0.968 | S. cerevisiae deletion strains, locus YLR342W, strain FKS1, hits give low values 0.914 | S. cerevisiae deletion strains, locus YLR357W, strain rsc2, hits give low values 1.07 | S. cerevisiae deletion strains, locus YLR371W, strain rom2, hits give low values 0.941 | S. cerevisiae deletion strains, locus YLR384C, strain iki3, hits give low values 0.974 | S. cerevisiae deletion strains, locus YML016C, strain PPZ1, hits give low values 0.973 | S. cerevisiae deletion strains, locus YML124C, strain tub3, hits give low values 0.949 | S. cerevisiae deletion strains, locus YMR078C, strain ctf18, hits give low values 0.914 | S. cerevisiae deletion strains, locus YMR129W, hits give low values 1 | S. cerevisiae deletion strains, locus YMR263W, strain SAP30, hits give low values 0.946 | S. cerevisiae deletion strains, locus YMR307W, strain GAS1, hits give low values 0.793 | S. cerevisiae deletion strains, locus YNL067W, strain RPL9B, hits give low values 0.947 | S. cerevisiae deletion strains, locus YNL128W, strain TEP1, hits give low values 0.942 | S. cerevisiae deletion strains, locus YNL153C, strain GIM3, hits give low values 0.983 | S. cerevisiae deletion strains, locus YNL183C, strain NPR1, hits give low values 0.972 | S. cerevisiae deletion strains, locus YNL209W, strain ssb2, hits give low values 0.939 | S. cerevisiae deletion strains, locus YNL250W, strain rad50, hits give low values 0.944 | S. cerevisiae deletion strains, locus YNL271C, strain bni1, hits give low values 0.957 | S. cerevisiae deletion strains, locus YNL298W, strain CLA4, hits give low values 0.928 | S. cerevisiae deletion strains, locus YNL322C, strain KRE1 (second series), hits give low values 0.996 | S. cerevisiae deletion strains, locus YNL322C, strain KRE1, hits give low values 0.966 | S. cerevisiae deletion strains, locus YNR049C, strain mso1, hits give low values 0.962 | S. cerevisiae deletion strains, locus YOL006C, strain TOP1, hits give low values 0.669 | S. cerevisiae deletion strains, locus YOL012C, strain htz1 0.791 | S. cerevisiae deletion strains, locus YOR061W, strain CKA2, hits give low values 0.962 | S. cerevisiae deletion strains, locus YOR069W, strain VPS5, hits give low values 0.962 | S. cerevisiae deletion strains, locus YOR080W, strain dia2, hits give low values 1 | S. cerevisiae deletion strains, locus YOR144C, strain elg1, hits give low values 0.956 | S. cerevisiae deletion strains, locus YOR231W, strain MKK1, hits give low values 1.03 | S. cerevisiae deletion strains, locus YOR265W, strain rbl2, hits give low values 0.945 | S. cerevisiae deletion strains, locus YOR316C, strain cot1, hits give low values 0.947 | S. cerevisiae deletion strains, locus YPL055C, strain LGE1, hits give low values 0.869 | S. cerevisiae deletion strains, locus YPL106C, strain sse1, hits give low values 1.03 | S. cerevisiae deletion strains, locus YPL241C, strain CIN2, hits give low values 0.982 | S. cerevisiae deletion strains, locus YPL256C, strain CLN2, hits give low values 1.08 | S. cerevisiae deletion strains, locus YPR119W, strain clb2, hits give low values 0.944 | S. cerevisiae deletion strains, locus YPR141C, strain kar3, hits give low values 0.963 | S. cerevisiae deletion strains, locus YPR167C, strain met16, hits give low values 0.95
active: S. cerevisiae deletion strains, locus YJR075W, strain HOC1, hits give low values 0.859 | S. cerevisiae deletion strains, locus YKL160W, strain elf1, hits give low values 0.741 | S. cerevisiae deletion strains, locus YKR001C, strain vps1, hits give low values 0.814 | S. cerevisiae deletion strains, locus YLL026W, hits give low values 0.839 | S. cerevisiae deletion strains, locus YLR027C, strain aat2, hits give low values 0.759 | S. cerevisiae deletion strains, locus YLR221C, strain rsa3, hits give low values 0.701 | S. cerevisiae deletion strains, locus YLR258W, strain gsy2, hits give low values 0.849 | S. cerevisiae deletion strains, locus YLR262C, strain YPT6 (second series), hits give low values 0.39 | S. cerevisiae deletion strains, locus YLR268W, strain sec22, hits give low values 0.87 | S. cerevisiae deletion strains, locus YLR320W, strain mms22, hits give low values 0.276 | S. cerevisiae deletion strains, locus YLR342W, strain FKS1 (second series), hits give low values 0.674 | S. cerevisiae deletion strains, locus YLR370C, strain arc18, hits give low values 0.864 | S. cerevisiae deletion strains, locus YLR418C, strain cdc73, hits give low values 0.783 | S. cerevisiae deletion strains, locus YML032C, strain rad52, hits give low values 0.855 | S. cerevisiae deletion strains, locus YML120C, strain ndi1, hits give low values 0.911 | S. cerevisiae deletion strains, locus YMR058W, strain fet3, hits give low values 0.84 | S. cerevisiae deletion strains, locus YMR125W, strain sto1, hits give low values 0.779 | S. cerevisiae deletion strains, locus YMR205C, strain PFK2, hits give low values 0.715 | S. cerevisiae deletion strains, locus YMR223W, strain ubp8, hits give low values 0.851 | S. cerevisiae deletion strains, locus YNL071W, strain lat1, hits give low values 0.15 | S. cerevisiae deletion strains, locus YNL233W, strain BNI4, hits give low values 0.862 | S. cerevisiae deletion strains, locus YNL248C, strain rpa49, hits give low values 0.727 | S. cerevisiae deletion strains, locus YNL307C, strain MCK1, hits give low values 0.412 | S. cerevisiae deletion strains, locus YNR052C, strain pop2, hits give low values 0.901 | S. cerevisiae deletion strains, locus YOL147C, strain pex11, hits give low values 0.903 | S. cerevisiae deletion strains, locus YOR001W, strain rrp6, hits give low values 0.844 | S. cerevisiae deletion strains, locus YOR070C, strain gyp1, hits give low values 0.817 | S. cerevisiae deletion strains, locus YOR083W, strain WHI5, hits give low values 0.788 | S. cerevisiae deletion strains, locus YOR106W, strain vam3, hits give low values 0.642 | S. cerevisiae deletion strains, locus YOR136W, strain idh2, hits give low values 0.919 | S. cerevisiae deletion strains, locus YOR184W, strain ser1, hits give low values 0.738 | S. cerevisiae deletion strains, locus YOR270C, strain vph1, hits give low values 0.416 | S. cerevisiae deletion strains, locus YOR290C, strain snf2, hits give low values 0.851 | S. cerevisiae deletion strains, locus YPL051W, strain arl3, hits give low values 0.657 | S. cerevisiae deletion strains, locus YPL078C, strain atp4, hits give low values 0.802 | S. cerevisiae deletion strains, locus YPL240C, strain hsp82, hits give low values 0.851 | S. cerevisiae deletion strains, locus YPR163C, strain tif3, hits give low values 0.8 | S. cerevisiae deletion strains, strain wtn01, hits give low values 0.877 | S. cerevisiae strains, strain wild type, hits give low values 0.886
